Data from PubChem BioAssay AID624459 (National Center for Advancing Translational Sciences (NCATS), 2012).
Calls of active or inactive are those of the source. How the calls were made is not given here.

Assay: HTS Assay for Allosteric Antagonists of the Human D2 Dopamine Receptor: Hit Validation in Parental Cell Line

## NCCc1ccc(O)c(O)c1
  outcome: inactive
